Screening results as filed in PubChem.
This is a sample that favours compounds with a hit; in the whole collection about 4.8% have one here.
APP transl inh: APP translation inhibition; inhibition, % at 2 µM; SH-SY5Y APP 5'UTR-luciferase reporter, luminescence; 190,000 compounds, 0.82% hits;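 active = inhibition above a set limit, derived from the sample mean plus 3 SD, cut at about 45% in these data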
NF-kB neuron act: raises NF-kB expression in human neuronal cells | AID 1239 | fold change at 12.5 µM | 190,000 compounds, 1.6% hits | NF-kB reporter expression; active compounds read high; in the data active = fold change above about 3.3
Hsp70 activator: Hsp70 transcriptional activation, primary screen; HeLa Hsp70 promoter luciferase reporter, luminescence; scaled: vehicle 0, proteasome-inhibitor control 100%; activation, % at 10 µM; 200,000 compounds, 0.04% hits; AID 1203;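 active = activation above the mean across all tested compounds plus 3 SD, cutoff set per campaign, cut at about 5.5% in these data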
STAT1 act: increases IFN-gamma driven STAT1 reporter signal; NIH 3T3 STAT1-luciferase reporter, luminescence; 100% = IFN-gamma alone, no compound; activation (% of control), % at 5.5 µM; 200,000 compounds, 2.6% hits; AID 932;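 active = activation above the screen-wide mean activation plus 3 SD, cut at about 130% in these data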
Wee1 stabilizer: inhibitors of human Wee1 degradation; P30291; 220,000 compounds, 1.2% hits; reporter increase, % at 5 µM; AID 1321; HeLa Luc-Wee1K328M stability, luciferase luminescence; 100% = proteasome inhibitor MG132 effect;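 active = activation above the mean of all tested compounds plus 3 SD, set per screening run, cut at about 8.8% in these data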;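 also: cells exposed to compound for 20 h before luminescence read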
Target sequence (P30291 whole entry K328M): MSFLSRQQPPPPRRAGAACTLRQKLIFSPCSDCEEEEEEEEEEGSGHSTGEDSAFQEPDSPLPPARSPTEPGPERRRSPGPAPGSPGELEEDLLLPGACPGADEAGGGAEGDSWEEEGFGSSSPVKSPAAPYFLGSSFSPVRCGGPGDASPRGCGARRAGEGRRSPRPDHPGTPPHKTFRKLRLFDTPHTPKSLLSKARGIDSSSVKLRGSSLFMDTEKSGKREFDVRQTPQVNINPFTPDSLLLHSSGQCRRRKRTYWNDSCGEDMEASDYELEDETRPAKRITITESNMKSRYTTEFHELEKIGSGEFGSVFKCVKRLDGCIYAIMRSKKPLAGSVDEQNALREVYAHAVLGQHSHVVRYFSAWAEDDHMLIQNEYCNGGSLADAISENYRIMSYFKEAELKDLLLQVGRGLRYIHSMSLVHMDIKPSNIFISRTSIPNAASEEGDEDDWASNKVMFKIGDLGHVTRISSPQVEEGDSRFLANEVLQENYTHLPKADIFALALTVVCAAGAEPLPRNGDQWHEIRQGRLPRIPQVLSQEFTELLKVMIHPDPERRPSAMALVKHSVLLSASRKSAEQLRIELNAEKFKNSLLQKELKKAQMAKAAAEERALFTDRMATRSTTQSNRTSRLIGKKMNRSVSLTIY
APP 5'UTR act: APP 5'UTR luciferase reporter activation; activation, % at 2 µM; SH-SY5Y APP 5'UTR luciferase reporter, luminescence; zero percent = DMSO vehicle wells; 190,000 compounds, 1% hits;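 active = activation above a set limit, based on mean plus 3 SD of controls, cut at about 140% in these data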
Hits are given with their value; – = inactive; · = not tested or not shown; ! = a repeat was not active.

SMILES	APP transl inh	NF-kB neuron act	Hsp70 activator	STAT1 act	Wee1 stabilizer	APP 5'UTR act
COc1cc(NC(=O)c2cccc(C)c2)c(OC)cc1NC(=O)CN1CCCCC1	–	–	–	–	–	–
O=C(NCc1ccccc1)c1cccc(COc2cc(Cl)ccc2Cl)c1	–	–	–	135	–	–
C/C(CC(=O)Nc1ccc2c(c1)OCCO2)=N\NC(=O)c1ccccn1	–	–	–	–	–	136
O=C(/C=C/c1cn(CC(O)CN2CCCCC2)c2ccccc12)c1ccccc1 (configuration not stated)	·	·	·	·	–	·
Cc1ccccc1-c1nc(-c2cccnc2)no1	–	3.7	–	139	–	–
CCOC(=O)c1c(C)[nH]c(C(=O)OCC(=O)NC(C)C)c1C	–	–	–	–	–	–
Oc1ccc(-c2n[nH]c(=S)n2Cc2ccccc2)cc1	–	–	–	–	–	–
CN(C)C(=O)c1c(-c2ccccc2)oc2ccc(O)cc12	–	–	–	–	–	–
O=C(c1ccccc1)c1cnc(Nc2ccc(Cl)c(Cl)c2)s1	–	–	–	–	–	–
CCOc1ccc2oc(=O)cc(C)c2c1	–	–	–	133	–	–
CCCCCN(C(=O)NC(=O)Nn1cnnc1)S(C)(=O)=O	–	–	–	–	9.9	–
COc1ccc(C(=O)NCc2nnc(SCC(=O)Nc3nc4ccccc4s3)o2)cc1	–	–	–	–	–	–
CCCCCN(C(=O)NC(=O)NCCCC)S(C)(=O)=O	–	–	–	–	–	–
CC1=C/C(=N\NC(=S)Nc2cccnc2)CC(C)(C)C1	–	–	–	134	–	–
COc1ccc(C(=O)c2cc([N+](=O)[O-])ccc2N2CCOCC2)cc1	93	3.4	–	–	–	–
Cn1nccc1C(=O)Nc1ccc(Cl)cc1	–	–	–	–	–	–
CCOC(=O)c1cnc(-c2ccccc2)nc1C(F)(F)F	–	–	–	–	–	–
COc1ccc2sc(NC(=O)NC(=O)c3c(Cl)cccc3Cl)nc2c1	·	·	·	·	–	·
c1ccc(CCSc2nccn2-c2ccccc2)cc1	–	4.6	–	142	–	–
CCCC(=O)Nc1ccc(C#Cc2ccccc2)cc1	–	–	–	140	–	–
CN(C)c1ccc(/C=C/c2cccc[n+]2[O-])cc1	·	·	·	·	9.9	·
COc1cccc2sc(Nc3nc(-c4ccncc4)cs3)nc12	93.7	–	–	–	–	–
CC(C)C(c1nnnn1C1CCCC1)N1CCCc2ccccc21 (configuration not stated)	–	–	–	–	–	–
CN1CCN(CC(=O)N2c3ccccc3C(C)(c3ccccc3)CC2(C)C)CC1 (configuration not stated)	–	6	–	–	–	–
CC(C)(C)C(=O)OCC1OC(n2cnc(C(N)=O)n2)C(O)C1O (configuration not stated)	–	–	–	–	–	–
SMILES	APP transl inh	NF-kB neuron act	Hsp70 activator	STAT1 act	Wee1 stabilizer	APP 5'UTR act
Cc1ccc(C(=O)n2nc(-c3ccccc3)nc2NCc2ccco2)cc1	–	–	–	–	–	–
COCCNc1c(-c2ccc(OC)c(OC)c2)nc2ccc(Cl)cn12	–	–	–	–	–	–
COc1ccc2nc(NC(=O)CSc3nccc(C)n3)sc2c1	–	–	–	–	–	–
S=C(Nc1ccc(Cl)cc1)c1nc2ccccc2s1	–	–	–	–	–	–
Cc1ccc(-c2onc3ccc(C=O)cc23)cc1	–	–	–	–	–	–
O=C(Oc1cc(-c2ccccc2)no1)c1ccc(Cl)cc1	–	–	–	–	–	–
O=c1c(-c2ccccc2)c1-c1ccccc1	·	·	–	·	–	·
CCOC(=O)c1cc(C(=O)NCc2ccc(Cl)cc2Cl)nn1C	–	–	–	–	–	–
C=CCc1cc(OC)ccc1OCCN(C)Cc1ccccc1	–	–	–	–	–	–
N#CCCn1cc(/C=N/O)c(-c2ccc(F)cc2)n1	–	–	–	–	–	–
O=C(CSc1nnc(NC(=O)c2c(F)cccc2F)s1)Nc1ccc(F)cc1	–	–	–	–	10	–
COc1ccc(C)cc1NC(=O)c1cc2c(CO)cnc(C)c2oc1=N	–	–	–	–	9.2	–
COc1cccc(-c2nc3ccccc3s2)c1O	–	6.4	–	–	–	212
CN(C)/C=C/C(=O)c1cnc(-c2ccccc2)s1	–	3.8	–	131	10	–
Cc1ccn2cc(-c3ccc(NS(=O)(=O)c4ccccc4)cc3)nc2c1	–	–	–	130	–	–
COc1ccc(NC(=S)Nc2cc(C)ccn2)c(OC)c1	·	–	–	145	–	·
COC(=O)c1ccc(CSc2nnc(CNC(=O)c3cccs3)o2)o1	–	–	–	–	–	–
COc1ccc(-c2cn(-c3ccccc3)c3[n+]2CCS3)cc1	–	–	–	–	11!	–
CCOC(=O)c1c(C)nc2sc(C(N)=O)c(N)c2c1-c1ccc(OC)cc1	64	–	–	–	–	–
CCCCNS(=O)(=O)c1ccc(NC(=O)c2cccs2)cc1	–	–	–	–	–	–
CC(C)(C)C(=O)Nc1cccc(-c2nc3ccccc3c(=O)o2)c1	–	–	–	–	–	–
Fc1ccc(/C=N/n2cnn(Cc3ccccc3Cl)c2=S)cc1	62	–	–	–	–	–
O=c1c2cc(-c3ccccc3)sc2ncn1-n1cccc1	–	–	–	129	–	–
CCCc1ccc(-c2ccc(F)c(N)c2)nc1	–	4.2	–	–	–	140
Clc1ccc(COn2nnc3ccccc32)c(Cl)c1	–	–	–	146	–	153
SMILES	APP transl inh	NF-kB neuron act	Hsp70 activator	STAT1 act	Wee1 stabilizer	APP 5'UTR act
CC1CCc2c(sc3ncn(Cc4ccc(C(=O)O)cc4)c(=O)c23)C1 (configuration not stated)	–	–	–	–	–	–
COC(=O)/C=C/c1ccc2c(c1)OCO2	–	–	–	–	–	–
Cc1ccc(C(=O)CN(Cc2ccccc2)C2=NCCS2)cc1	–	–	–	–	10	–
CCOC(=O)c1cc(C(=O)Nc2ccc(C)c(F)c2)nn1C	–	–	–	135	–	–
CCc1ccc(NC(=O)C2(c3ccccc3)CC2(Cl)Cl)cc1 (configuration not stated)	–	–	–	–	–	–
COc1ccc(C(=O)/C=C2\Sc3ccccc3N2C)cc1	–	7.3	–	132	–	195
O=C(CSc1nnc2n(C3CCCCC3)c(=O)c3ccccc3n12)OC1CCCCC1	–	–	–	–	–	–
COc1ccccc1N(CC(=O)N/N=C/c1ccc(C(=O)O)cc1)S(=O)(=O)c1ccc(C)cc1	·	·	·	·	9.0	·
